Measured values reported in PubChem BioAssay (EPA / NIEHS).
The source made the active and inactive calls. How the source made its calls: active means hit-call score of the fitted dose curve at least 0.9, where 1 is the maximum; inactive means score below 0.9.

Assays:
Details in all cases: mRNA level, 48 h; actives raise or lower the signal
[1] = read-out: Cytochrome P450 (CYP2B6), CYP2B6 (gene 1555); assay: LTEA_HepaRG_CYP2B6: Life Technologies and Expression Analysis (LTEA) Assay for Cytochrome P450 (CYP2B6) using HepaRG (AID 2283481)
How it was run: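 HepaRG cells plated 48 h, switched to serum-free induction medium, then dosed 48 h (8 points, half-log from 100 uM, 0.5% DMSO). RNA isolated; CYP2B6 expression measured by qRT-PCR; gain or loss fitted relative to DMSO.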

[2] = read-out: Cytochrome P450 2C19 (Homo sapiens) (UniProt P33261); assay: LTEA_HepaRG_CYP2C19: Life Technologies and Expression Analysis (LTEA) Assay for CYP2C19 using HepaRG (AID 2283482)
How it was run: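 Transcript levels of CYP2C19 were quantified by qRT-PCR after HepaRG cells were treated for 48 hours with test chemicals up to 100 uM (eight half-log concentrations, 0.5% DMSO vehicle). Gain or loss of signal was fitted relative to DMSO.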

[3] = read-out: CYP2C8 (gene 1558); assay: LTEA_HepaRG_CYP2C8: Life Technologies and Expression Analysis (LTEA) Assay for CYP2C8 using HepaRG (AID 2283483)
How it was run: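 This is a transcriptional endpoint in HepaRG cultures: 48 h exposure, highest concentration 100 uM. CYP2C8 mRNA is quantified by TaqMan qRT-PCR.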

[4] = read-out: CYP2C9 (gene 1559); assay: LTEA_HepaRG_CYP2C9: Life Technologies and Expression Analysis (LTEA) Assay for CYP2C9 using HepaRG (AID 2283484)
How it was run: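 Eight-point concentration-response (highest 100 uM, half-log dilutions) in HepaRG cells for 48 h; CYP2C9 expression by qRT-PCR normalized to ACTB, GAPDH, POLR2A. Bidirectional fit, DMSO baseline.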

[5] = read-out: CYP2E1 (gene 1571); assay: LTEA_HepaRG_CYP2E1: Life Technologies and Expression Analysis (LTEA) Assay for CYP2E1 using HepaRG (AID 2283485)
How it was run: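 Readout is qRT-PCR of CYP2E1 mRNA, normalized to three housekeeping genes and fitted bidirectionally against 0.5% DMSO. HepaRG cells were dosed 48 h at eight concentrations, highest 100 uM with half-log dilutions.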

[6] = read-out: CYP4A11 (gene 1579); assay: LTEA_HepaRG_CYP4A11: Life Technologies and Expression Analysis (LTEA) Assay for CYP4A11 using HepaRG (AID 2283486)
How it was run: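 HepaRG, 48 h chem exposure, 8 conc (100 uM top, half-log), 0.5% DMSO vehicle; qRT-PCR readout, housekeeping-gene normalized; bidirectional curve fit vs DMSO baseline.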

[7] = read-out: Cytochrome P450 3A4 (Homo sapiens) (UniProt P08684); assay: LTEA_HepaRG_CYP3A4: Life Technologies and Expression Analysis (LTEA) Assay for CYP3A4 using HepaRG (AID 2283487)
How it was run: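 Differentiated HepaRG cells, plated 48 h, then dosed 48 h in serum-free induction medium with 0.5% DMSO, 8 half-log concentrations up to 100 uM, duplicate. CYP3A4 mRNA by qRT-PCR, normalized to ACTB/GAPDH/POLR2A; bidirectional fit versus DMSO.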

[8] = read-out: DNA damage-inducible transcript 3 (DDIT3), DDIT3 (gene 1649); assay: LTEA_HepaRG_DDIT3: Life Technologies and Expression Analysis (LTEA) Assay for DNA damage-inducible transcript 3 (DDIT3) using HepaRG (AID 2283488)
How it was run: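 Cells are human HepaRG liver cells treated for 48 h with eight half-log concentrations up to 100 uM in 0.5% DMSO. Transcript levels come from qRT-PCR normalized to three housekeeping genes, with activity fitted in both directions relative to vehicle.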

[9] = read-out: Pro-epidermal growth factor (Homo sapiens) (UniProt P01133); assay: LTEA_HepaRG_EGF: Life Technologies and Expression Analysis (LTEA) Assay for Epidermal growth factor (EGF) using HepaRG (AID 2283489)
How it was run: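 HepaRG, 48 h dosing, 100 uM top, half-log x8, 0.5% DMSO. Readout: TaqMan qRT-PCR (Fluidigm array), housekeeping-normalized. Gain or loss of signal fit vs DMSO.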

[10] = read-out: Early growth response protein 1 (EGR1) transcription factor, EGR1 (gene 1958); assay: LTEA_HepaRG_EGR1: Life Technologies and Expression Analysis (LTEA) Assay for Early growth response protein 1 (EGR1) transcription factor using HepaRG (AID 2283490)
How it was run: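 EGR1 expression change in human HepaRG after 48 h chemical exposure, assessed by housekeeping-normalized qRT-PCR; concentration-response up to 100 uM, fitted in both directions against DMSO controls.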

[11] = read-out: Ezrin (EZR), EZR (gene 7430); assay: LTEA_HepaRG_EZR: Life Technologies and Expression Analysis (LTEA) Assay for Ezrin (EZR) using HepaRG (AID 2283491)
How it was run: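 EZR transcript levels came from Fluidigm qRT-PCR and were normalized to three housekeeping genes after 48 h chemical exposure of HepaRG cells. Dosing used an 8-point half-log series with a 100 uM top concentration in 0.5% DMSO, tested in duplicate; both directions were fitted versus vehicle.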

[12] = read-out: CYP3A5 (gene 1577); assay: LTEA_HepaRG_CYP3A5: Life Technologies and Expression Analysis (LTEA) Assay for CYP3A5 using HepaRG (AID 2283493)
How it was run: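 Human HepaRG hepatic cells receive 48 h chemical treatment at eight concentrations (half-log steps from 100 uM) in 0.5% DMSO. Expression of CYP3A5 is quantified by Fluidigm qRT-PCR and normalized to three reference genes.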

[13] = read-out: Cytochrome P450 4A22 (Homo sapiens) (UniProt Q5TCH4); assay: LTEA_HepaRG_CYP4A22: Life Technologies and Expression Analysis (LTEA) Assay for Cytochrome P450 4A22 (CYP4A22) using HepaRG (AID 2283495)
How it was run: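 Readout is CYP4A22 transcript induction or loss, quantified by qRT-PCR and normalized to ACTB, GAPDH and POLR2A. Human HepaRG cells receive test chemicals for 48 h at eight half-log concentrations from 100 uM in 0.5% DMSO.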

[14] = read-out: Cytochrome P450 7A1 (Homo sapiens) (UniProt P22680); assay: LTEA_HepaRG_CYP7A1: Life Technologies and Expression Analysis (LTEA) Assay for Cytochrome P450 7A1 (CYP7A1) using HepaRG (AID 2283496)
How it was run: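 HepaRG, 48 h exposure, 8-pt half-log series from 100 uM, 0.5% DMSO vehicle, duplicates. Readout: TaqMan qRT-PCR mRNA vs three housekeeping genes; bidirectional curve fit against DMSO baseline.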

[15] = read-out: Glutathione S-Transferase (GSTA2), GSTA2 (gene 2939); assay: LTEA_HepaRG_GSTA2: Life Technologies and Expression Analysis (LTEA) Assay for Glutathione S-Transferase (GSTA2) using HepaRG (AID 2283497)
How it was run: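 Oxidative-stress marker GSTA2 is quantified by TaqMan qRT-PCR in HepaRG cultures treated 48 h across an eight-point range to 100 uM. Expression is normalized to endogenous controls and compared with 0.5% DMSO vehicle.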

[16] = read-out: Glutamate-cysteine ligase catalytic (GCLC), GCLC (gene 2729); assay: LTEA_HepaRG_GCLC: Life Technologies and Expression Analysis (LTEA) Assay for Glutamate-cysteine ligase catalytic (GCLC) using HepaRG (AID 2283498)
How it was run: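 Oxidative-stress marker GCLC is measured as mRNA change in human HepaRG liver cells after 48 h chemical treatment in 0.5% DMSO, eight concentrations from 100 uM. Activity is fitted bidirectionally against vehicle.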

[17] = read-out: growth arrest and DNA damage 45 (GADD45G), GADD45G (gene 10912); assay: LTEA_HepaRG_GADD45G: Life Technologies and Expression Analysis (LTEA) Assay for growth arrest and DNA damage 45 (GADD45G) using HepaRG (AID 2283499)
How it was run: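 Gain or loss of GADD45G mRNA, quantified by TaqMan qRT-PCR against three housekeeping genes, is fitted in both directions relative to 0.5% DMSO. Human HepaRG cultures receive test chemical for 48 h at up to 100 uM.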

[18] = read-out: Glutamate-cysteine ligase regulatory (GCLM), GCLM (gene 2730); assay: LTEA_HepaRG_GCLM: Life Technologies and Expression Analysis (LTEA) Assay for Glutamate-cysteine ligase regulatory (GCLM) using HepaRG (AID 2283500)
How it was run: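 Endpoint is GCLM transcript level by qRT-PCR, normalized to three housekeeping genes, after 48 h chemical exposure of human HepaRG cells (0.5% DMSO vehicle, top 100 uM, half-log dilutions). Fitting was bidirectional relative to DMSO.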

[19] = read-out: Fatty Acid-Binding Protein 1 (FABP1), FABP1 (gene 2168); assay: LTEA_HepaRG_FABP1: Life Technologies and Expression Analysis (LTEA) Assay for Fatty Acid-Binding Protein 1 (FABP1) using HepaRG (AID 2283494)
How it was run: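 Values reflect bidirectional concentration-response fitting of FABP1 mRNA change against 0.5% DMSO controls. Human HepaRG cultures received eight half-log doses (top 100 uM) for 48 h; expression quantified by TaqMan qRT-PCR with housekeeping-gene normalization.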

[20] = read-out: Cytochrome P450 3A7 (Homo sapiens) (UniProt P24462); assay: LTEA_HepaRG_CYP3A7: Life Technologies and Expression Analysis (LTEA) Assay for CYP3A7 using HepaRG (AID 2283492)
How it was run: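 Human HepaRG liver cells, 48 h post-plating, switched to serum-free induction medium and exposed in duplicate for 48 h. Dosing: 100 uM top, half-log dilutions, 8 points, 0.5% DMSO vehicle. Read-out: CYP3A7 mRNA, gain or loss fitted against DMSO baseline.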

Measured: AC50

Cytochrome P450 3A4 (Homo sapiens), sequence (P08684 whole entry, looked up): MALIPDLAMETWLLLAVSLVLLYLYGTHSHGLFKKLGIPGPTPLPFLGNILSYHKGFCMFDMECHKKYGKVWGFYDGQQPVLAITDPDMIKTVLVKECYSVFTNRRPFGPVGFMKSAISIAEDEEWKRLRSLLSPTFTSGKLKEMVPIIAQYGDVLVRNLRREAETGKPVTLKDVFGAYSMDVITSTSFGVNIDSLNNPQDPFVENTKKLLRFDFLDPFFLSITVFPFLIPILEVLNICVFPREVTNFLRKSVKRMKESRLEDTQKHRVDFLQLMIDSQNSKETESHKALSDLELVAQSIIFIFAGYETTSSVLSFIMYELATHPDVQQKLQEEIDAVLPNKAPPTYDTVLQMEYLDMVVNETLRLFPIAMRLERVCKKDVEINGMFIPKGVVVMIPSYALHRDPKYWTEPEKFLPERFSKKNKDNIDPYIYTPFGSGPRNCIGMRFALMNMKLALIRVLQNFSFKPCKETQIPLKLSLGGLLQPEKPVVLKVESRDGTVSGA
Cytochrome P450 2C19 (Homo sapiens), sequence (P33261 whole entry, looked up): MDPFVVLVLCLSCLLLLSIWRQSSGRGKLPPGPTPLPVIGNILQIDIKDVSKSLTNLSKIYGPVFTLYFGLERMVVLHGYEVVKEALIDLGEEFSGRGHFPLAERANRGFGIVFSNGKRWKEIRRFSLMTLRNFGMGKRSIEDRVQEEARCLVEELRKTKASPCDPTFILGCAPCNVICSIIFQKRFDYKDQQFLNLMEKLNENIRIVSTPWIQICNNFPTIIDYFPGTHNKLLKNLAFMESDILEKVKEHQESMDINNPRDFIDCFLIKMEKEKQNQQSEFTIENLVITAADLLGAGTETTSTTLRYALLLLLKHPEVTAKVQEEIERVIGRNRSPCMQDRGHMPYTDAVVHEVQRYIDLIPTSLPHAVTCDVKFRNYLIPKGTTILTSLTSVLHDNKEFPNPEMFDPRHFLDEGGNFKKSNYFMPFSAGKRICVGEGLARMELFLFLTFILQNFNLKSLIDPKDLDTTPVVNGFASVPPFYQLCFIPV
Cytochrome P450 3A7 (Homo sapiens), sequence (P24462 whole entry, looked up): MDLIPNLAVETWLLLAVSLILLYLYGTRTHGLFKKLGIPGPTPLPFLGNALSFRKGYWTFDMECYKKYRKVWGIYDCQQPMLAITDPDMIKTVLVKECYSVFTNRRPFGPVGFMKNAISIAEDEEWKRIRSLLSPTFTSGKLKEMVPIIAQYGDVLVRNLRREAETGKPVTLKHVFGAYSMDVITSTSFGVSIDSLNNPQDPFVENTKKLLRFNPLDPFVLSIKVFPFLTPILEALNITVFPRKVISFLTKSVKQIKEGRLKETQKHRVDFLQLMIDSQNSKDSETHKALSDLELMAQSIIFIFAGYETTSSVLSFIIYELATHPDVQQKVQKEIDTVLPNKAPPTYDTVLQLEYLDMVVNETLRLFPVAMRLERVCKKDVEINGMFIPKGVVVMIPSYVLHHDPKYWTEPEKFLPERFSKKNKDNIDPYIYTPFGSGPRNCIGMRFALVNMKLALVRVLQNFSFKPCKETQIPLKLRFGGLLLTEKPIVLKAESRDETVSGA

C=C(C)CN(CC)c1c([N+](=O)[O-])cc(C(F)(F)F)cc1[N+](=O)[O-]
active: [1] 23.6 µM | [2] 50 µM | [5] 87.9 µM | [7] 50 µM
not listed: [19] | [20]
inactive: all other assays above

COC(=O)NS(=O)(=O)c1ccc(N)cc1
not listed: [14] | [20]
inactive: all other assays above

N#Cc1c[nH]cc1-c1cccc2c1OC(F)(F)O2
active: [1] 32 µM | [2] 93.5 µM | [4] 50 µM | [5] 76 µM | [6] 85.2 µM | [7] 9.76 µM | [10] 50 µM | [19] 50 µM | [13] 84.8 µM | [15] 85.6 µM | [18] 93.2 µM
inactive: [3] | [8] | [9] | [11] | [12] | [16] | [17]

N#Cc1c(Cl)cccc1Cl
active: [1] 12.1 µM
not listed: [20]
inactive: all other assays above

Nc1cnn(-c2ccccc2)c(=O)c1Cl
active: [1] 17.1 µM | [5] 9.92 µM | [7] 17.6 µM
not listed: [14]
inactive: all other assays above

CN/C(=N\[N+](=O)[O-])NCc1cnc(Cl)s1
active: [1] 30.8 µM | [5] 50 µM | [19] 33.4 µM
not listed: [14] | [20]
inactive: all other assays above

Cn1c(-c2ccccc2)cc(-c2ccccc2)[n+]1C
inactive: [10] | [11] | [18]
active: [1] 11.3 µM | [2] 50 µM | [3] 13.5 µM | [4] 19.5 µM | [5] 24.5 µM | [6] 20.3 µM | [7] 50 µM | [8] 13.5 µM | [9] 81.3 µM | [20] 44.1 µM | [12] 79 µM | [13] 24 µM | [15] 65.9 µM | [16] 82.3 µM | [17] 50 µM

CCOP(=O)(OCC)Oc1nc(Cl)c(Cl)cc1Cl
inactive: [8] | [9] | [11] | [12] | [18]
active: [1] 83.6 µM | [2] 80.7 µM | [3] 84.5 µM | [4] 93 µM | [5] 76 µM | [6] 77.4 µM | [7] 49.8 µM | [10] 83.4 µM | [19] 82.6 µM | [13] 90.1 µM | [14] 83.8 µM | [15] 75.5 µM | [16] 84.1 µM

OC(c1ccc(Cl)cc1)(c1ccc(Cl)cc1)C(Cl)(Cl)Cl
inactive: [9] | [10] | [11] | [13] | [16] | [18]
active: [1] 11.8 µM | [2] 85.2 µM | [3] 80.6 µM | [4] 81.6 µM | [5] 50 µM | [6] 65.4 µM | [7] 87.6 µM | [8] 77.2 µM | [20] 83.5 µM | [12] 50 µM | [15] 77.3 µM | [17] 87.7 µM

Clc1cccc(C(Cl)(Cl)Cl)n1
active: [1] 2.9 µM
not listed: [14] | [19]
inactive: all other assays above

CC(C)(C)C(=O)C(Oc1ccc(Cl)cc1)n1cncn1 (configuration not stated)
active: [1] 5.18 µM | [2] 10.7 µM | [3] 15.4 µM | [5] 31.1 µM | [6] 50 µM | [7] 2.67 µM | [19] 50 µM | [13] 30.1 µM
not listed: [14] | [15] | [20]
inactive: all other assays above

CCCCC(C#N)(Cn1cncn1)c1ccc(Cl)cc1 (configuration not stated)
inactive: [4] | [9] | [10] | [11] | [12] | [15] | [16] | [18]
active: [1] 3.06 µM | [2] 5.75 µM | [3] 12.1 µM | [5] 50 µM | [6] 41.5 µM | [7] 4.85 µM | [8] 67.8 µM | [20] 3.89 µM | [19] 13.1 µM | [13] 51.8 µM | [17] 11.7 µM

CC(C)C1(C)N=C(c2ncccc2C(=O)O)NC1=O (configuration not stated)
not listed: [14]
inactive: all other assays above
